We go through five compounds from PubChem BioAssay.

Active and inactive are the calls of the source.

A short description of assay [1]: small molecules captured by biotinylated probe aFSTL3 – biochemical, small-molecule microarray, fluorescence 635/667, stem cell growth factor project, primary screen (AID 1064).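 Also: measures binding of the biotinylated anti-FSTL3 antibody to printed compounds.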 Conditions: higher = more signal.
A short description of assay [2]: binders from COS7 lysate, DM2A8 probe, primary screen, torsin A project, cell lysate, small-molecule microarray, fluorescence 635/667 (AID 1065). Conditions: higher = more signal, COS7 lysate expressing mutant human TOR1A.
Assay [3] is described as follows: small molecules captured by biotinylated probe aFGF2 – biochemical, small-molecule microarray, fluorescence 635/667, stem cell growth factor project, primary screen (AID 1067).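 Also: measures binding of biotinylated aFGF2 protein to printed compounds on slides; z-score merges feature fluorescence and signal-to-noise across triplicate slides.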 Conditions: higher = more signal.
The nature of assay [4]: small molecules captured by biotinylated probe aFGF10 – biochemical, small-molecule microarray, fluorescence 635/667, stem cell growth factor project, primary screen (AID 1071).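 Also: score merges 667 nm spot intensity and signal to noise from triplicate slides.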 Conditions: higher = more signal.
For assay [5], the target named is Neurogenic locus notch homolog protein 2 (Homo sapiens) (UniProt Q04721). Put plainly: small molecules binding Notch2 protein – biochemical, small-molecule microarray, 635 nm fluorescence, stem cell growth factors, primary screen (AID 1073). Conditions: higher = more signal.
The target of assay [6] is Pro-neuregulin-1, membrane-bound isoform (Homo sapiens) (UniProt Q02297). Put plainly: small molecules binding neuregulin-1 protein – biochemical, small-molecule microarray, fluorescence 635/667, psychiatric disease protein project, primary screen (AID 1075).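 Also: score combines 667 nm spot fluorescence with signal to noise.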 Conditions: NRG1 binding, 635 nm fluorescence, higher = more signal.
Pro-neuregulin-1, membrane-bound isoform (Homo sapiens), sequence (Q02297 whole entry, looked up, the tested form may be a part, canonical isoform): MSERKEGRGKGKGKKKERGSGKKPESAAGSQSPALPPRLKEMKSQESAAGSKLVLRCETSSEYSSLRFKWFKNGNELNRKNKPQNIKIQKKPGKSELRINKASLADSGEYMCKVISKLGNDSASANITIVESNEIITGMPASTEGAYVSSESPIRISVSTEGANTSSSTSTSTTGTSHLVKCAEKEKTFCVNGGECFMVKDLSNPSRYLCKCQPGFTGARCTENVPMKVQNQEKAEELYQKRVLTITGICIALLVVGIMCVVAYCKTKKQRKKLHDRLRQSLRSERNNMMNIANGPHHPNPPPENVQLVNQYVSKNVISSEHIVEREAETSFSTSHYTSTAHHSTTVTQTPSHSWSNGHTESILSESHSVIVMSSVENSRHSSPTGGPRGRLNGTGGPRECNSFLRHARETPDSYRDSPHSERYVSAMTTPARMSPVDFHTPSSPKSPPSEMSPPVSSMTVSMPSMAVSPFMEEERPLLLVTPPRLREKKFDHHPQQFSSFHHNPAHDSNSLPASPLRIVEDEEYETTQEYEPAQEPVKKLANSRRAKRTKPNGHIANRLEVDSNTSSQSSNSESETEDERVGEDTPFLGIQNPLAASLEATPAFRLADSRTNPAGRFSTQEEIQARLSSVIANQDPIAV
In assay [7] the test system is Neuregulin-1 EGF-like domain. Put plainly: small molecules binding NRG1 EGF domain – biochemical, small-molecule microarray, 635 nm fluorescence, primary screen (AID 1081).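 Also: binding of the protein to compounds printed on small-molecule microarray slides.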 Conditions: higher = more signal.
Assay [8] is described as follows: FRG1 expression reporter modulators in myotubes – cell-based, C2C12 myotubes, firefly/Renilla luciferase, luminescence, FRG1 inhibition for FSHD, primary screen (AID 1084). Conditions: FRG1 promoter luciferase, higher = more signal, called active from +8 up or from −8 down.
Assay [9] in a line: small molecules captured by biotinylated probe aFST – biochemical, small-molecule microarray, fluorescence 635/667, stem cell growth factor project, primary screen (AID 1086).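 Also: score merges 667 nm fluorescence with signal-to-noise of each printed compound spot.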 Conditions: higher = more signal.
Assay [10] can be described thus: binders of probe aHhip on microarray, primary screen, stem cell growth factor project, biochemical, small-molecule microarray, fluorescence 635/667 (AID 1087).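 Also: score merges spot fluorescence at 667nm with spot signal to noise ratio.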 Conditions: higher = more signal.
Assay [11] concerns PRMT1 (protein arginine N-methyltransferase 1). Kind of assay: small molecules binding arginine methyltransferase PRMT1 – biochemical, small-molecule microarray, 635 nm fluorescence, primary screen (AID 1088).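 Also: binding of Prmt1 protein to compounds spotted on small-molecule microarray slides.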 Conditions: higher = more signal.
The nature of assay [12]: growth effects on S. cerevisiae YJM789 – YJM789 clinical isolate, OD600, 24 h, basal, primary screen (AID 1089).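 Also: growth of clinical yeast isolate S. cerevisiae YJM 789 seeded 1000 cells per well; test concentration not given here.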 Conditions: higher = more signal, called active from +8 up or from −8 down.
Assay [13] can be described thus: S. pombe growth modifiers, basal conditions – strain 972, OD600, 24 h, no modulator, primary screen (AID 1090).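 Also: basal condition with compound alone and no growth modifier present; test concentration not given here.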 Conditions: S. pombe 972 growth, higher = more signal, called active from +8 up or from −8 down.
Assay [14] is described as follows: budding yeast growth modifiers under rapamycin – strain BY4716, OD600, 96 h, primary screen (AID 1091). Also: test concentration not given here. Conditions: S. cerevisiae BY4716 + rapamycin, higher = more signal, called active from +8 up or from −8 down.
The target of assay [15] is Torsin-1A-interacting protein 2 (Homo sapiens) (UniProt Q8NFQ8). Put plainly: small molecules binding lysate-expressed LULL1 – cell lysate, human LULL1 lysate, 635/667 nm fluorescence, primary screen (AID 1092).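 Also: probe is lysate of COS7 cells overexpressing human LULL1; score merges per-feature 667 nm fluorescence with signal-to-noise.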 Conditions: small-molecule microarray, hLULL1 lysate binding, 635 nm fluorescence; higher = more signal.
Torsin-1A-interacting protein 2 (Homo sapiens), sequence (Q8NFQ8 whole entry, looked up): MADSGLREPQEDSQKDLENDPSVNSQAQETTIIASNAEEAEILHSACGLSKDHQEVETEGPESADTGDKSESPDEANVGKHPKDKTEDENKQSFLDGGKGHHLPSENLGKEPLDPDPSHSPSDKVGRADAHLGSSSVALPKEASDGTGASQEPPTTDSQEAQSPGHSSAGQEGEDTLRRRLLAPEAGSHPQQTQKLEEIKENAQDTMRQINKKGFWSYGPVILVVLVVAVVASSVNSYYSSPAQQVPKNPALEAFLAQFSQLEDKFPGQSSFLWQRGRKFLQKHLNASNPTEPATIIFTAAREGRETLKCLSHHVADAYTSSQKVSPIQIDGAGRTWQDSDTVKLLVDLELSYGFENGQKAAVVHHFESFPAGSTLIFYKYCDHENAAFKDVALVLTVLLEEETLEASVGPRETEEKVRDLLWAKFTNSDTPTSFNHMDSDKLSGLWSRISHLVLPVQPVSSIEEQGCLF
Assay [16] is described as follows: optical density change of DRC41 E. coli – strain DRC41, OD650, 24 h, E. coli filamentation project, primary screen (AID 1093).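 Also: MC1000 strain lacking acrAB efflux and sulA so SOS filamentation is blocked; test concentration not given here.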 Conditions: E. coli DRC41 growth, higher = more signal, called active from +8 up or from −8 down.
The nature of assay [17]: probe aLefty2 binding to arrayed compounds – biochemical, biotinylated probe, 635/667 nm fluorescence, primary screen (AID 1094).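 Also: score merges spot fluorescence near 667 nm with spot signal-to-noise ratio.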 Conditions: small-molecule microarray, higher = more signal.
Assay [18] relates to Noggin (protein binding on small-molecule microarray). Kind of assay: small molecules binding Noggin protein – biochemical, 635/667 nm fluorescence, primary screen (AID 1095).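 Also: score merges 667 nm feature fluorescence with signal to noise over triplicate slides.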 Conditions: 635 nm fluorescence, higher = more signal.
Assay [19] addresses Neurogenic locus notch homolog protein 3 (Homo sapiens) (UniProt Q9UM47). Kind of assay: small molecules binding NOTCH3 protein – biochemical, 635/667 nm fluorescence, primary screen (AID 1096). Conditions: small-molecule microarray, 635 nm fluorescence, higher = more signal.
A short description of assay [20]: probe aEGFR binding to arrayed compounds – biochemical, biotinylated probe, 635/667 nm fluorescence, primary screen (AID 1097).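 Also: probe is a biotinylated anti-EGFR antibody binding compounds printed on slides; score combines fluorescence near 667 nm and signal to noise of each spot.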 Conditions: small-molecule microarray, higher = more signal.

Neurogenic locus notch homolog protein 3 (Homo sapiens), sequence (Q9UM47 whole entry, looked up): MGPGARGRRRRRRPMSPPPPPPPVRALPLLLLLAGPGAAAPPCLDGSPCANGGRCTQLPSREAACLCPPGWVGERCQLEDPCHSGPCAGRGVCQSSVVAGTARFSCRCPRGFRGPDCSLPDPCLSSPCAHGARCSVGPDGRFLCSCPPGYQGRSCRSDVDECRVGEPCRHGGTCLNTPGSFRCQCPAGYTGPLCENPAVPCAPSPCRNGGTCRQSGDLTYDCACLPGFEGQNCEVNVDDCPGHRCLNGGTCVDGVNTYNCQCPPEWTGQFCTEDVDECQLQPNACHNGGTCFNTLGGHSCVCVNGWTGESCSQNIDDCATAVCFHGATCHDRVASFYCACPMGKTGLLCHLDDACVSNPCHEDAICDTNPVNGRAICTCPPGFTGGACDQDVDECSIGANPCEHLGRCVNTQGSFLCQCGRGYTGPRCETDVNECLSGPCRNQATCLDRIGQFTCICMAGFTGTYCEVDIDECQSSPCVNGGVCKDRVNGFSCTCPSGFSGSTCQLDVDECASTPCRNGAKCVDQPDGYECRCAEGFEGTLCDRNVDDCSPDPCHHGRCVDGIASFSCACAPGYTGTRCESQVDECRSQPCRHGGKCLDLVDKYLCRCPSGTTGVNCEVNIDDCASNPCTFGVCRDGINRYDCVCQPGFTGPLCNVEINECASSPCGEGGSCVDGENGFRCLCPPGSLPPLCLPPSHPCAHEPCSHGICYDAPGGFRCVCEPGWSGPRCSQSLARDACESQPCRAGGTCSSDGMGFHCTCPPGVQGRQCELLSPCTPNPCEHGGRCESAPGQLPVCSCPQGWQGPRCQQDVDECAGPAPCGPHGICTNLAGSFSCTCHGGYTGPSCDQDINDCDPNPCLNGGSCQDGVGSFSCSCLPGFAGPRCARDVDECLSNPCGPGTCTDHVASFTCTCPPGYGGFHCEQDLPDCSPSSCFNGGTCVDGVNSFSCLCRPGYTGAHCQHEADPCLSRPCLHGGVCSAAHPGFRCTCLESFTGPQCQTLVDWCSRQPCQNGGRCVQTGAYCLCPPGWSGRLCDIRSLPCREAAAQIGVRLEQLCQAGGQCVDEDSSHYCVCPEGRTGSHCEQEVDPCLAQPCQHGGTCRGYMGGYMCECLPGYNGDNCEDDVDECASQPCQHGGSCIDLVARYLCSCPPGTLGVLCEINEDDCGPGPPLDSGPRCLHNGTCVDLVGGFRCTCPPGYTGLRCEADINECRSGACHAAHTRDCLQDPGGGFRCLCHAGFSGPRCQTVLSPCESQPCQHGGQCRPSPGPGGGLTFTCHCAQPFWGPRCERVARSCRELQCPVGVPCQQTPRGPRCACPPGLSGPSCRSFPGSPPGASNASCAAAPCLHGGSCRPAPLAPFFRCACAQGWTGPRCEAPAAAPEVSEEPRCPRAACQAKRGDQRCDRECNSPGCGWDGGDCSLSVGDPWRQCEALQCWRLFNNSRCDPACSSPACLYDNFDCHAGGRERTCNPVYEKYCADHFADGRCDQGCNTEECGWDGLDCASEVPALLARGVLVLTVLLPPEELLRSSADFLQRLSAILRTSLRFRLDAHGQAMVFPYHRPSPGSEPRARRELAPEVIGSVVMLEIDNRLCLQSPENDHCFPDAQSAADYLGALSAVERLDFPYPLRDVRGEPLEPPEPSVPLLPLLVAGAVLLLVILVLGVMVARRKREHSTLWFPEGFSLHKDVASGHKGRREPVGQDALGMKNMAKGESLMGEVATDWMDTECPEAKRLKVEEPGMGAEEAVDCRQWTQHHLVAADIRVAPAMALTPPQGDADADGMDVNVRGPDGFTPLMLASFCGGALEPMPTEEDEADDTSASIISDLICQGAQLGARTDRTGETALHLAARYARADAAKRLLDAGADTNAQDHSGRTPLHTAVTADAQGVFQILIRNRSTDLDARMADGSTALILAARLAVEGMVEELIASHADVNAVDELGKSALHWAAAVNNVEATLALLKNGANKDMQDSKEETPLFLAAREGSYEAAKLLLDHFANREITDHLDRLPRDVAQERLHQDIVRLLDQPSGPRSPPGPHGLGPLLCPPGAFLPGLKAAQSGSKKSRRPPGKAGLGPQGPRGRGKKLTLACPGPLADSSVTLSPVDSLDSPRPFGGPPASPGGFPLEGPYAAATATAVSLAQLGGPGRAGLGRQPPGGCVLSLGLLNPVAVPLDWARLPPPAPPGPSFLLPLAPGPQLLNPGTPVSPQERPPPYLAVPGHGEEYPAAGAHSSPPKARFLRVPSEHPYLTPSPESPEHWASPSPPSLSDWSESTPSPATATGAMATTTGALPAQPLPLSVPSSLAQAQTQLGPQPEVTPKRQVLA

As for `CCCCCN1CC=CC23O[C@@H]4C=CCOC(=O)[C@@H]4[C@H]2C(=O)N(C(CO)C(C)C)[C@@H]3C1=O` (stereo not given in full), the composite z-score in [1] was 0.232; in assay [2], -1.58; in [3] it was -0.141; in assay [4], -0.495; in [5], -1.15; in assay [6] it was -0.694. Besides, the composite z-score in assay [7] was 0.657; in assay [9], -0.357; in assay [10], -0.15; in assay [11] it was -0.266; in [15], -1.52; in assay [17], -0.166. Besides, the values for the composite z-score in assay [18], in assay [19] and in [20] were -0.433, 0.247 and -0.234, respectively. In addition, the z-score in assay [8] was -0.0073 (inactive); in assay [12] it was 0.403 (inactive); in assay [13], 0.195 (inactive); in assay [14], 0.972 (inactive); in assay [16], 0.869 (inactive).

For `CC(C)[C@@H](OCc1ccccc1)[C@H](C)C=NOC[C@@H](C)[C@H](OCc1ccccc1)C(C)C`, the composite z-score in assay [1] was -0.539; in [2] it was 0.0717; in assay [3] it was -0.164; in assay [4], 0.31; in [5], 0.303; in [6] it was 0.106. The composite z-score in assay [7] is -0.44; in [9], -0.0889; in assay [10], -0.131; in assay [11] it was 0.341; in assay [15], -0.218; in assay [17], -0.0862. For the same compound, the composite z-score in assay [18] is 0.367; in assay [19] it was 0.421; in assay [20] it was -0.0234. Also, the z-score in assay [8] was -0.108 (inactive); in assay [12], 0.0268 (inactive); in assay [13], 0.893 (inactive); in assay [14], 0.338 (inactive); in assay [16], 0.413 (inactive).

As to `CO[C@H]1COC(=O)[C@@H]2CCCN2C(=O)CC=C[C@@H](C)[C@H](OC)COC(=O)CC=C[C@@H]1C`, the composite z-score in assay [1] was -0.57; in assay [2], 1.62; in assay [3] it was -0.163; in [4] it was -0.0218; in assay [5], -0.256; in assay [6], -0.796. Also, the composite z-score was 0.659 in assay [7]; 0.152 in assay [9]; 0.176 in assay [10]; 1.54 in [11]; -0.361 in assay [15]; -0.0208 in assay [17]. In addition, the composite z-score in [18] worked out at 1.48; in assay [19] it was 0.991; in assay [20], 0.34. Further, the z-score in [8] was -1.1 (inactive); in assay [12], -1.94 (inactive); in assay [13] it was -1.32 (inactive); in [14], -0.611 (inactive); in assay [16], -0.323 (inactive).

Regarding `O=C1[C@H]2[C@H]3[C@H](O)[C@H](O)CC(=NOC[C@@H](O)COCc4ccco4)[C@@H]3CC[C@H]2C(=O)N1c1ccc(F)cc1F`, the composite z-score in assay [1] is -0.469; in assay [2], 1.4; in assay [3], -0.128; in assay [4] it was 0.138; in [5], 0.21; in assay [6] it was -0.592. Moreover, the composite z-score in assay [7] is -0.574; in assay [9], -0.128; in assay [10] it was 0.177; in assay [11] it was 0.601; in [15] it was -1.34; in [17], -0.223. The values for the composite z-score in [18], in assay [19] and in assay [20] were 1.01, 0.0986 and -0.0828, respectively. Besides, the z-score was -0.24 (inactive) in assay [8]; -0.236 (inactive) in assay [12]; 0.0766 (inactive) in [13]; -1.25 (inactive) in [14]; 0.363 (inactive) in [16].

For the compound `CC(C)(C)N1C(=O)[C@H]2[C@H]3[C@H](O)[C@H](O)CC(=NO[C@@H]4O[C@H](CO)[C@@H](O)[C@H](O)[C@H]4O)[C@@H]3CC[C@H]2C1=O`, the composite z-score in assay [1] was -0.549; in assay [2], -0.151; in assay [3] it was -0.0854; in assay [4], 0.705; in assay [5] it was 0.572; in [6] it was 0.722. Moreover, the composite z-score in [7] was 1.08; in assay [9] it was 0.135; in [10] it was -0.0994; in assay [11], 1.49; in assay [15], 1.97; in assay [17], -0.217. Further, the composite z-score was 0.564 in [18], 0.794 in assay [19] and -0.0229 in assay [20]. For the same compound, the z-score is 0.677 (inactive) in [8]; -0.233 (inactive) in assay [12]; -0.113 (inactive) in assay [13]; -1.47 (inactive) in [14]; 0.637 (inactive) in assay [16].
